Outcome and AC50 data for 40 compounds are collected here from PubChem BioAssay (EPA / NIEHS).

Each structure is given as a SMILES string. Calls of active or inactive are those of the source. The calls were made as follows: active = hit-call score of the fitted dose curve at least 0.9, where 1 is the maximum; inactive = score below 0.9.

The target in the test is Myc proto-oncogene protein (Homo sapiens) (UniProt P01106). As to the kind of experiment: ATG_Myc_CIS: Attagene CIS-FACTORIAL HepG2 Assay for human Myelocytomatosis (Myc) Proto-Oncogene Transcription Factor (AID 2282990). Conditions: HepG2, Attagene cis-reporter transcription factor activity; actives raise or lower the signal. The method, then: ATG_CIS is a cell-based, multiplexed-readout assay that uses HepG2, a human liver cell line, with measurements taken at 24 hours after chemical dosing in a 24-well plate.ATG_Myc_CIS is one of 52 assay component(s) measured or calculated from the ATG_CIS assay. It is designed to make measurements of mRNA induction, a form of inducible reporter, as detected with fluorescence intensity signals by Reverse transcription polymerase chain reaction (RT-PCR) and Capillary electrophoresis technology.Data from the assay component ATG_Myc_CIS was analyzed into 1 assay endpoint. This assay endpoint, ATG_Myc_CIS, was analyzed with bidirectional fitting relative to DMSO as the negative control and baseline of activity. Using a type of inducible reporter, measures of mRNA for gain or loss-of-signal activity can be used to understand the reporter gene at the transcription factor-level as they relate to the gene MYC. Furthermore, this assay endpoint can be referred to as a primary readout, because this assay has produced multiple assay endpoints where this one serves a reporter gene function. To generalize the intended target to other relatable targets, this assay endpoint is annotated to the dna binding intended target family, where the subfamily is basic helix-loop-helix leucine zipper.
Sequence of Myc proto-oncogene protein (Homo sapiens) (P01106 whole entry, looked up): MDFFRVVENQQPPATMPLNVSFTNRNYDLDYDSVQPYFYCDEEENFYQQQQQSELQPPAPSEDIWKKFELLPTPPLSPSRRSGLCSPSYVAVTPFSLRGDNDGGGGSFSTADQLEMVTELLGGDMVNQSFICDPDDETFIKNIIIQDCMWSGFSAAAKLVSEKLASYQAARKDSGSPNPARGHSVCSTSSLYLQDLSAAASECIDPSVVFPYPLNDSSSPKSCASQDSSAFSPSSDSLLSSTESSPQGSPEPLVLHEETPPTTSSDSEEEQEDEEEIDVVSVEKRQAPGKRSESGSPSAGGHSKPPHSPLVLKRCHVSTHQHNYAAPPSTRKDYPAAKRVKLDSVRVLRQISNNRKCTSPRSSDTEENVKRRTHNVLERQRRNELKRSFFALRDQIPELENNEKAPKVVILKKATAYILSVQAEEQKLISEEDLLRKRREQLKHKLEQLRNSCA
Human liver HepG2 cells are transiently transfected with multiple reporter transcription units (MRTUs) in 6-well plates using FuGene 6 reagent (Roche; 3 ml FuGene/1 mg DNA). The MRTU constructs are regulated by a cis-regulating element (promoter). […] A major difference between the CIS and TRANS system is that in CIS activities of endogenous TFs are measured, whereas the TRANS assay evaluates changes in activities of exogenous, chimeric NR-Gal4 proteins. […] At the end of 24 hour incubation, total RNA was isolated using TriZol reagent (Invitrogen). The isolated RNA is then reverse-transcribed using oligo(dT) primer and Mo-MLV reverse transcriptase (Invitrogen) with DNAse I (Ambion) treatment for 30 min. The one-tenth of the produced cDNA was amplified by PCR using Taq DNA polymerase (Invitrogen) and two reporter sequence-specific primers. The PCR products were fluorescently labeled by primer extension with 6-arboxyfluorescein (6-FAM) 5'-labeled reporter sequence-specific primer (2 min at 95 C, 20 s at 68 C and 10 min at 72 C) and these products were digested with 5U of HpaI (New England Biolabs) for 2h at 37 C. The fragments were purified using Qiaquick PCR columns (Qiagen), analyzed on an ABI 3130xL genetic analyzer (Applied Biosystems) with peak positions identified by using a set of X-rhodamine (ROX)-labeled MapMarker1000 molecular weight standards (BioVentures). The raw capillary electrophoresis data was processed using Attagraph software (Attagene).
As for `CCOP(=S)(OCC)Oc1cc(C)nc(C(C)C)n1`, the call was inactive.

In the case of `CCCSP(=O)(OCC)SCCC`, the call was inactive. On the same count and under the same terms, for `CN(C)NC(=O)CCC(=O)O` the value was “inactive”. For the compound `CN(C)C(=O)Nc1cccc(C(F)(F)F)c1`, the call was inactive. On the same count and under the same terms, in the case of `Cc1nn(-c2cc(NS(C)(=O)=O)c(Cl)cc2Cl)c(=O)n1C(F)F` it was “inactive”. `CCCOCC(=Nc1ccc(Cl)cc1C(F)(F)F)n1ccnc1`: the outcome was inactive. Still for that read-out and setting: for `CCOP(=S)(OCC)OC(Cl)C(Cl)(Cl)Cl` (stereo not given) the value was “inactive”; for `C[N+]1(C)CCCCC1`, “inactive”.

`CC(COc1ccc(Oc2ccccc2)cc1)Oc1ccccn1` (stereo not given): the compound was called inactive.

Take `COc1ccc(C(=CC(=O)N2CCOCC2)c2ccc(Cl)cc2)cc1OC`: the result was inactive. On the same count and under the same terms, for `CCCCOC(=O)[C@@H](C)Oc1ccc(Oc2ccc(C#N)cc2F)cc1` the value was “inactive”. Still for that read-out and setting: for `Cc1cc(C2CC2)nc(Nc2ccccc2)n1` the value was “inactive”.

Turning to `CCOP(=S)(OCC)Oc1ccc([N+](=O)[O-])cc1`, the outcome was inactive. Take `CCOC(=O)COc1cc(-c2nn(C)c(OC(F)F)c2Cl)c(F)cc1Cl`: the call was inactive. Regarding `COc1cc(OC)nc(Sc2cccc(Cl)c2C(=O)O)n1`, the call was inactive. Still for that read-out and setting: for `CCCSP(=O)(OCC)Oc1ccc(Br)cc1Cl` (stereo not given) the value was “inactive”; for `CCc1cccc(C)c1N(C(=O)CCl)C(C)COC` (stereo not given), “inactive”. The same measure, in the same setting: for `CCOP(=S)(Oc1cnc(C(C)(C)C)nc1)OC(C)C` (stereo not given) the value was “inactive”; for `CC(C)N(C(=O)SCC(Cl)=C(Cl)Cl)C(C)C`, “inactive”; for `CSc1nnc(C(C)(C)C)c(=O)n1N`, “inactive”. On the same count and under the same terms, in the case of `CN1COCN(Cc2cnc(Cl)s2)C1=N[N+](=O)[O-]` it was “inactive”. For the compound `CC1(C(=O)Nc2ccc(O)c(Cl)c2Cl)CCCCC1`, the result was inactive. Still for that read-out and setting: for `CCC(CC)Nc1c([N+](=O)[O-])cc(C)c(C)c1[N+](=O)[O-]` the value was “inactive”; for `CCC(=O)Nc1ccc(Cl)c(Cl)c1`, “inactive”. For `CSC1=N[C@@](C)(c2ccccc2)C(=O)N1Nc1ccccc1`, the call was inactive.

Consider `CCCCN(CC)c1c([N+](=O)[O-])cc(C(F)(F)F)cc1[N+](=O)[O-]`, for which the result was inactive. On the same count and under the same terms, in the case of `CCOP(=O)(OCC)Oc1cc(C)nc(C(C)C)n1` it was “inactive”. As usually defined, the AC50 is the concentration giving half of the maximal activity seen. With `CCc1cccc(CC)c1N(COC)C(=O)CCl`, the AC50 was 2.68 µM (active). Regarding `N#CSCSC#N`, the result was inactive. In the case of `C#CCC1=C(C)C(OC(=O)C2C(C=C(C)C)C2(C)C)CC1=O` (stereo not given), the AC50 was 68.1 µM (active).

As for `CCOP(=S)(OCC)SCCSCC`, the result was inactive. Same read-out and setting: in the case of `CSc1nc(NC(C)C)nc(NC(C)C)n1` it was “inactive”; in that of `CC(=NC#N)N(C)Cc1ccc(Cl)nc1`, “inactive”.

As to `CC(C)=CC1C(C(=O)OCN2C(=O)C3=C(CCCC3)C2=O)C1(C)C` (stereo not given), the call was inactive. For `FC(F)C(F)(F)OCC(Cn1cncn1)c1ccc(Cl)cc1Cl` (stereo not given), the compound was classed as inactive. On the same count and under the same terms, for `O=C(O)c1cc(Oc2ccc(C(F)(F)F)cc2Cl)ccc1[N+](=O)[O-]` the value was “inactive”.

Regarding `COc1cccc(C(=O)NN(C(=O)c2cc(C)cc(C)c2)C(C)(C)C)c1C`, the result was inactive.

`CNC(=O)ON=C(C)SC`: the compound was called inactive.

For `CCCCSP(=O)(SCCCC)SCCCC`, the AC50 is 83.2 µM (active). Turning to `COP(=O)(NC(C)=O)SC` (stereo not given), the call was inactive.
